Assay outcomes from PubChem.
The list is not random: actives were taken first. Their share in the collection is about 2.8%.
PI5P4K alpha inh = qHTS for Inhibitors of phosphatidylinositol 5-phosphate 4-kinase (PI5P4K); Phosphatidylinositol 5-phosphate 4-kinase type-2 alpha (Homo sapiens), P48426; PI5P4Kalpha enzyme, ADP-Glo luminescence, 60 min; hits give low values; max response, %; 330,000 tested, 1.2% active; AID 652105, 2013; active = max response of -50% or lower; inconclusive = between -30% and -50%; inactive = -30% or higher; note: value at the top dose of about 77 µM; % is set by controls: 0 for no effect and ±100 for the full control effect
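Controls without substrate or without enzyme flank wells where PI5P4Kalpha converts substrate using 5 microM ATP (final). Incubation lasts 60 minutes at room temperature; ADP formed is read by ADP-Glo luminescence.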
POLK inh = qHTS for Inhibitors of Polymerase Kappa; 400,000 tested, 0.53% active; DNA polymerase kappa (Homo sapiens), Q9UBT6; Potency, µM (top dose mostly 107 µM), inactives show at the highest dose activity, negative = inhibition, hits mostly inhibitors; purified Pol kappa, fluorescent DNA synthesis assay, 10 min; AID 588579, 2011; note: potency is the fitted concentration of half-maximal effect; % is set by controls: 0 for no effect and ±100 for the full control effect
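10 nM Pol kappa preincubated 15 min at room temperature with compounds, then reaction started with substrate at 50 nM final. Fluorescence read kinetically at 0 and 10 min; buffer-only wells served as negative control.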
Pol beta inh = qHTS Assay for Inhibitors of DNA Polymerase Beta. P06746. Pol beta primer extension/strand displacement, fluorescence kinetic. Potency, µM (doses to about 114 µM), for inactives: top-dose activity change, negative = inhibition, hits mostly inhibitors. 340,000 tested, 1.3% active. AID 485314, 2010; note: potency is the fitted concentration of half-maximal effect; % is set by controls: 0 for no effect and ±100 for the full control effect
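Pol beta (10 nM) and compounds were preincubated 15 min at room temperature, then 50 nM substrate (final) started primer extension/strand displacement. Reads were taken at 0 and 10 min; concentration-response data were fitted to a four-parameter Hill equation.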
WRN helicase inh = qHTS for Inhibitors of WRN Helicase. WRN helicase unwinding, fluorescent forked duplex, kinetic. 360,000 tested, 0.46% active. Potency, µM (series often up to 114 µM), inactives show at the top dose activity change, negative = inhibition, most hits filed as inhibitors. AID 651768, 2012. Bifunctional 3'-5' exonuclease/ATP-dependent helicase WRN (Homo sapiens), Q14191; note: potency is the fitted concentration of half-maximal effect; % is set by controls: 0 for no effect and ±100 for the full control effect; nearly all actives have a fitted effect of over 55% in size
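Kinetic red-fluorescence monitoring (525/598 nm) tracks WRN helicase activity after 100 nM fluorophore-quencher forked duplex and 2 mM ATP are added to 20 nM enzyme pretreated 15 min at room temperature with compound.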
Pol eta inh = qHTS for Inhibitors of Polymerase Eta. recombinant Pol eta, fluorescent DNA replication assay. Potency, µM (top dose mostly 114 µM), inactives show at the highest dose activity change, negative = inhibition, actives largely listed as inhibitors. AID 588591, 2011. 390,000 tested, 1.2% active; note: potency is the fitted concentration of half-maximal effect; % is set by controls: 0 for no effect and ±100 for the full control effect
Target sequence (Q9Y253 whole entry, looked up): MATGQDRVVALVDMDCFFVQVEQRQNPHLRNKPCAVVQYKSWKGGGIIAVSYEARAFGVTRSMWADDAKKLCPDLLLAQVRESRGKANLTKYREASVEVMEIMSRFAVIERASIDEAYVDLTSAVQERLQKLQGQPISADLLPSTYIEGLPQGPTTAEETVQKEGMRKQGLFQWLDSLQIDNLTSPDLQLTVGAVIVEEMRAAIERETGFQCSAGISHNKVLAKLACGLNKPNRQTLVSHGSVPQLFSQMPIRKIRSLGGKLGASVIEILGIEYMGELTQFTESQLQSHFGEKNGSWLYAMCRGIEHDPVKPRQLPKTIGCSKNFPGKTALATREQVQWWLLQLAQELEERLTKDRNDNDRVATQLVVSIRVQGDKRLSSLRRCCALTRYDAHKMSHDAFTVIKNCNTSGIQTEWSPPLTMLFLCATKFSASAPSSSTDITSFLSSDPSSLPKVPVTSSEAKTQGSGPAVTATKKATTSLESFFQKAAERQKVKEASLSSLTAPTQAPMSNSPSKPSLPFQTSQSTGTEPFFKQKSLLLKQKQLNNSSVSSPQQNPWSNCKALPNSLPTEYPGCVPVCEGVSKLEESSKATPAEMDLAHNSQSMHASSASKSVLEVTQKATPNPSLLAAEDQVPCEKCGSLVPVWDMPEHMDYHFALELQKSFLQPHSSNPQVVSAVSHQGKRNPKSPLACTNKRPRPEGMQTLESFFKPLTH
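Fluorescent replication assay: 50 nM final substrate added after a 15 min room-temperature compound preincubation with 10 nM enzyme. Signal taken at 0 min and again at 10 min.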
POLI inh = qHTS for Inhibitors of Polymerase Iota; 390,000 tested, 1% active; Potency, µM (titrated, usually from 115 µM), without a hit: at the highest dose activity, negative = inhibition, usual class: inhibitors; AID 588590, 2011; Pol iota fluorescent replication assay, 10 min; note: potency is the fitted concentration of half-maximal effect
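Pol iota at 10 nM preincubated 15 min with compounds at room temperature; reaction started with fluorescent substrate, 50 nM final. Fluorescence read kinetically at 0 and 10 min; buffer-only wells as negative control.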
An asterisk follows results filed as active; ? = inconclusive; · = not tested or not shown; ! = a repeat was not active; [ ] = remark or other dose. Unless noted, calls come from the whole dose curve; as a rule, active = well fitted curve in the direction sought with a large enough effect; inconclusive = small, poorly fitted or top-dose-only effect, or another doubt; inactive = no such curve, though single readings can be large; an effect the other way counts as inactive or inconclusive.

SMILES	PI5P4K alpha inh	POLK inh	Pol beta inh	WRN helicase inh	Pol eta inh	POLI inh
COc1ccc(S(=O)(=O)N(CC(=O)N(C)Cc2ccccc2)c2ccc(Cl)cc2)cc1	·	6.0%	13.0%	·	-23.6%	14.1%
CCSc1nnc(NC(=O)CSc2nnc(Cc3cccn3C)n2-c2ccc(C)cc2)s1	·	-16.4%	?	-14.3%	-18.2%	50.1µM*
CC(=O)N[C@H]1[C@H](O[C@@H]2c3ccc(c(Cl)c3)Oc3cc4cc(c3O[C@@H]3O[C@H](CO)[C@@H](O)[C@H](O)C3C)Oc3ccc(cc3Cl)C[C@H]3NC(=O)[C@@H](N)c5ccc(O)c(c5)Oc5cc(O)cc(c5)[C@H](NC3=O)C(=O)N[C@H]4C(=O)N[C@H]3C(=O)N[C@@H]2C(=O)N[C@@H](C(=O)O)c2cc(O)cc(O[C@H]4O[C@H](CO)[C@@H](O)C(O)[C@@H]4O)c2-c2cc3ccc2O)O[C@H](CO)[C@@H](O)[C@@H]1O (stereo partly specified)	·	-2.0%[12 µM]	·	·	·	·
CCN(CC)C(=O)COC(=O)c1cc(-c2ccc(OC)cc2)nc2ccccc12	·	-14.1%	25.5%	-6.9%[57.1 µM]	-0.4%	-4.3%
O=C(O)c1cccnc1SCC(=O)N1CCCc2ccccc21	-7.4	-38.1%	?	-5.7%[11.6 µM]	20µM*	?
O=C(O)C1CC=CCC1C(=O)Nc1cccc(F)c1 (stereo unspecified)	·	-13.6%	28.2µM*	-18.0%	-6.4%	-5.8%
COc1ccc(-c2ccc3c(c2)S(=O)(=O)c2cccc(C(=O)NCc4cc(C)oc4C(F)(F)F)c2C3=O)cc1OC	-3.4	?	·	-12.1%[11.6 µM]	11.2µM*	?
COCCNC(=O)CN(Cc1ccccc1)C(=O)CCC(=O)Nc1nccs1	2.4	-1.1%	36.0%	-13.7%	-20.2%	62.5%
COc1ccc2c(c1)-c1nc(/N=C/c3ccc(O)c(OC)c3)sc1CC2	6.1	-14.1%	14.9%	79.4µM*	-13.2%	3.9%
CC(OC(=O)c1ccc2ncsc2c1)C(=O)Nc1cccc(Cl)c1 (stereo unspecified)	2.6	-7.9%	·	9.9%	-5.4%	?
O=C(C1=C(O)C(=O)N(CCc2ccccc2)C1c1ccncc1)c1cc2ccccc2o1 (stereo unspecified)	-14.4	-6.2%	13.4%	-19.6%	?	?
CNc1ccccc1C(C)(C)c1cc(-c2cccc([N+](=O)[O-])c2)no1	3.6	-3.9%	-4.8%	-11.7%	-18.8%	19.6%
CC[n+]1c(/C=C/C=C2/N(C)c3ccccc3C2(C)C)sc2ccccc21	·	26.7µM*	·	·	·	·
Cc1nc(N2CCCCC2)sc1C(=O)c1ccc(SCCO)c([N+](=O)[O-])c1	-67.6*	-7.8%	-1.7%	-32.1%	-16.5%	71.2%
Cc1ccc2oc(=O)c3cc(C(=O)NCCCN4CCCCCC4)sc3c2c1	2.6	-33.4%	-2.7%	5.3%[11.6 µM]	3.3%	79.4µM*
COc1cc(/C=C/c2nnc3c4ccccc4ncn23)cc(OC)c1OC	-1.1	-19.5%	?	56.2µM*	-14.0%	-2.5%
CC(C)CC1=C/C(=C/c2ccc(-c3ccccc3)o2)C(=O)O1	-68.0*	44.7µM*	15.8µM*	50.1µM*	2.82µM*	20µM*
CN1CCN(C(c2ccc(Cl)cc2)c2cc(Cl)c3cccnc3c2O)CC1 (stereo unspecified)	-62.5*	-9.2%	12.3%	-14.8%	?	54.5%
CC1=C(C(=O)OCc2ccccc2)C(c2ccccc2OS(=O)(=O)c2ccc(C)cc2)NC(=O)N1CCCC(=O)O (stereo unspecified)	-71.9*	-5.3%	·	-7.0%	9.8%	?
CCCCN1CCCCC1(C)C(=O)NCc1cccs1 (stereo unspecified)	0.3	·	·	-2.4%	·	·
CC(C)CCNC(=O)c1c[nH]c2ccc(S(=O)(=O)N3CCC4(CC3)OCCO4)cc2c1=O	0.6	-3.0%	35.5µM*	-14.4%	-0.8%	6.5%
Cn1cnnc1SCC(=O)Nc1nc(-c2ccccc2)cs1	1.7	-5.5%	15.8µM*	-6.3%	-9.6%	38.2%
N#CCC(=O)Nc1ccc(C(=O)OCC(=O)NC(=O)NCc2ccco2)cc1	-54.9*	-7.5%	·	-35.8%	?	?
Cc1ccc(S(=O)(=O)NCCc2csc3nc(-c4ccccc4C)nn23)cc1	·	-10.3%[60.1 µM]	15.9%	·	-19.4%	3.1%
COc1ccccc1/C=C/C1=NC(=C\C=C/c2ccccc2)/C(=O)O1	-8.3	-14.3%[60.1 µM]	20µM*	-25.0%	?	?
SMILES	PI5P4K alpha inh	POLK inh	Pol beta inh	WRN helicase inh	Pol eta inh	POLI inh
CN=C1S/C(=C\c2ccc(O)c(Br)c2)C(=O)N1C	-78.7*	-7.9%	0.7%	-0.7%[57.1 µM]	2.7%	11.2%
O=C(/C=C/c1ccc(Cl)cc1)NC(=S)Nc1ccccc1C(=O)O	-26.0	-11.9%	?	-4.4%[11.6 µM]	56.2µM*	?
COc1ccc(C(=O)COC(=O)c2ccc3c(c2)OCO3)c(OC)c1	?	?	·	-24.6%	?	79.4µM*
COc1ccc(C(NC(=O)/C=C/c2ccco2)c2ccc(OC)cc2)cc1	-28.3	-7.1%	15.8µM*	-17.0%	?	?
COc1cccc(NC(=O)CCCn2nc(C)c3c(C)n(-c4ccccc4)nc3c2=O)c1	3.0	-11.6%	2.4%	0.7%	-18.0%	3.1%
Cc1csc(=O)n1CCC(=O)OCC(=O)Nc1cc(Cl)ccc1[N+](=O)[O-]	-1.8	-16.3%	·	-10.6%	-10.9%	?
CC(=O)c1ccc(NC(=O)c2ccc3snnc3c2)cc1	-8.3	-14.0%	25.1µM*	-17.0%	?	?
O=C(Cc1ccc(Cl)c(Cl)c1)Nc1ccc2[nH]c(=O)[nH]c2c1	8.7	-2.3%	?	-9.6%	-1.0%	100.3%
COc1ccccc1Nc1nnc(SCC(=O)N2CCCC2=O)s1	·	5.5%	7.7%	-1.0%	-2.3%	26.5%
O=C(COC(=O)c1ccc([N+](=O)[O-])s1)NCc1ccccc1	1.9	-22.4%	12.6µM*	-1.4%	?	?
O=C(CSc1nnc(-c2ccco2)o1)c1ccc[nH]1	-85.6*	?	14.1µM*	-26.8%	?	14.1µM*
Cc1cccc(NC(=O)Cn2nnc(C(=O)NCc3cccs3)c2N)c1C	4.4	-27.2%	0.2%	-11.5%	-9.8%	6.4%
NC(=O)c1ccsc1NC(=O)COC(=O)CNC(=O)c1cccc([N+](=O)[O-])c1	-24.2	-22.6%	·	-0.1%[11.6 µM]	35.5µM*	?
CC(C)[C@H](NC(=O)c1cc2cc(Cl)ccc2n1C)C(=O)N[C@@H](C(=O)O)c1ccccc1	2.5	-9.7%	3.8%	0.8%	12.7%	4.5%
CCN1CC2=C(OC(N)=C(C#N)C2c2cccs2)/C(=C\c2cccs2)C1 (stereo unspecified)	·	-24.1%	6.9%	-10.1%[11.6 µM]	-27.2%	39.8µM*
CCCSc1nc(N)nc2c1ncn2C1OC(CO)C(O)C1O (stereo unspecified)	-1.4	-8.0%	·	-9.2%	6.2%	13.7%
CC(CSc1n[nH]c(=S)s1)c1ccccc1 (stereo unspecified)	-54.0*	-14.1%	·	-3.6%	-2.4%	-9.3%
